{"source": "PubChem BioAssay AID651821", "about": "(The Scripps Research Institute Molecular Screening Center, 2012)", "note": "In all, about 370,000 compounds went through this assay and about 4,700 (1.3%) were called active.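 Rule for the calls: active = inhibition above the plate cutoff, the mean of all test compounds on that plate plus 3 SD (cut at about 35% in these data); inactive = the rest.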 What follows is part of a selection rich in actives, with near analogues and random picks from the rest.", "data": [{"test": "small molecules binding CAG repeat RNA – biochemical, fluorescence, primary screen (AID 651821);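 note: 0% = DMSO alone and 100% = 100 µM mitoxantrone as full dye displacement; higher means more dye released from RNA so lower well fluorescence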", "settings": "r(CAG) RNA repeat, TO-PRO-1 dye displacement fluorescence; at 3 µM; hits give high values", "values": [{"smiles": "CN(C(=O)CSc1nnc(Nc2ccccc2)s1)C1CCS(=O)(=O)C1", "note": "(configuration not stated)", "inhibition": "0.39% (inactive)"}, {"smiles": "CCOC(=O)c1c(-c2ccc(C)cc2C)csc1NC(=O)CSc1nnnn1C", "inhibition": "1.95% (inactive)"}, {"smiles": "O=C(NC1CCC1)c1ccc(C#CC2CC2)cn1", "inhibition": "4.07% (inactive)"}, {"smiles": "CCOc1ccccc1NS(=O)(=O)c1c[nH]c(C(=O)OC)c1", "inhibition": "-0.7% (inactive)"}, {"smiles": "Cc1ccc(CSc2nnc(SCC(=O)NN=Cc3cc(Br)ccc3F)s2)cc1", "inhibition": "5.78% (inactive)"}, {"smiles": "C#CCNC(=O)C[C@H]1C[C@@]2(C(=O)OC)C(=C[C@H](C(C)C)O[C@@H]2C2CC2)N(Cc2ccco2)C1=O", "inhibition": "-0.82% (inactive)"}, {"smiles": "C=CCN=C1NC(c2cccc(C(F)(F)F)c2)C(C(=O)OC)=C(C)N1C", "note": "(configuration not stated)", "inhibition": "6.1% (inactive)"}, {"smiles": "CN1CCN(S(=O)(=O)c2cccc(C(=O)N3CCc4ccccc43)c2)CC1", "inhibition": "0.16% (inactive)"}, {"smiles": "N[C@@H](Cc1ccccc1)C(=O)N1CCC[C@@H]1C(=O)N1CCC2CCN(S(=O)(=O)c3ccccc3)CC21", "note": "(some centres not stated)", "inhibition": "0.99% (inactive)"}, {"smiles": "O=C(Nc1cccc(Cl)c1)OC1CC2CC1[C@H]1CCCCN1[C@H]2Cc1ccccc1", "note": "(some centres not stated)", "inhibition": "7.48% (inactive)"}, {"smiles": "O=C(CSc1nnc(-c2ccccn2)n1-c1ccccc1)Nc1ccc2cn[nH]c2c1", "inhibition": "3.05% (inactive)"}, {"smiles": "CCOc1ccc(NC(=O)CSc2nc3ccccc3c(=O)n2Cc2cccs2)cc1", "inhibition": "1.43% (inactive)"}, {"smiles": "CC1(C(=O)NS(=O)(=O)c2ccc3ccccc3c2)CCN1C(=O)C1(c2ccc(Cl)cc2)CCC1", "note": "(configuration not stated)", "inhibition": "68.5% (active)"}, {"smiles": "O=S1(=O)c2ccc(N3CCN(Cc4ccccc4F)CC3)cc2Oc2ccccc2CN1Cc1cn(Cc2ccc(Cl)cc2)nn1", "inhibition": "12.5% (inactive)"}, {"smiles": "Cc1ccnc(NS(=O)(=O)c2ccc(NC(=O)c3oc4ccccc4c3C)cc2)n1", "inhibition": "33.1% (inactive)"}, {"smiles": "COC(=O)[C@]12C[C@H](CC(=O)NCc3ccc(OC)c(OC)c3)C(=O)N(Cc3ccccc3)C1=C[C@H](C(C)C)O[C@@H]2C1CC1", "inhibition": "1.35% (inactive)"}, {"smiles": "CC1CCN(C(=O)c2ccccc2NC(=O)Cc2ccccc2)CC1", "inhibition": "-6.63% (inactive)"}, {"smiles": "COC(=O)C1=C(C)N(Cc2cccc(C(F)(F)F)c2)C(=NCc2cccc(C(F)(F)F)c2)NC1c1ccccc1C(F)(F)F", "note": "(configuration not stated)", "inhibition": "1.52% (inactive)"}, {"smiles": "O=C(N/N=C/c1cc(Cl)cc([N+](=O)[O-])c1O)C(O)(c1ccccc1)c1ccccc1", "inhibition": "75.8% (active)"}, {"smiles": "CCC(NC(=O)C1C2C=CC3(CN(Cc4ccccc4)C(=O)C13)O2)c1ccccc1", "note": "(configuration not stated)", "inhibition": "0.21% (inactive)"}, {"smiles": "CCN(CC(=O)Nc1c(F)cccc1F)C(=O)CN1c2cccc3cccc(c23)S1(=O)=O", "inhibition": "-4.19% (inactive)"}, {"smiles": "O=C(O)/C(=C/c1cccnc1)NC(=O)c1ccccc1", "inhibition": "1.01% (inactive)"}, {"smiles": "CN1CCN(S(=O)(=O)c2cccc(C(=O)Nc3cccc(S(N)(=O)=O)c3)c2)CC1", "inhibition": "1.84% (inactive)"}, {"smiles": "Cc1ccc(S(=O)(=O)N2[C@@H](c3ccc(Br)cc3)C(C(=O)O)=C[C@H]2CC2CCCC2)cc1", "inhibition": "82.8% (active)"}, {"smiles": "O=C(NCc1ccco1)C1CCCN(S(=O)(=O)c2ccc(Cl)s2)C1", "note": "(configuration not stated)", "inhibition": "-0.27% (inactive)"}, {"smiles": "Nc1ncnc2c1ncn2[C@@H]1O[C@H](C(=O)N[C@@H](CCc2ccccc2)C(=O)NCC(=O)N2CCOCC2)[C@@H](O)[C@H]1O", "inhibition": "4.42% (inactive)"}, {"smiles": "O=C(CN1CCC(NC(=O)NCc2ccccc2)CC1)Nc1ccc2c(c1)OCCO2", "inhibition": "0.82% (inactive)"}, {"smiles": "CCC(C)[C@@H](C(=O)OC)N(CCc1cn(Cc2ccccc2)nn1)S(=O)(=O)c1ccccc1Br", "note": "(some centres not stated)", "inhibition": "2.88% (inactive)"}, {"smiles": "CC(C)c1ccc(Nc2nnc(SCC(=O)c3nnc(-c4ccccc4)o3)s2)cc1", "inhibition": "50.7% (active)"}, {"smiles": "Cc1cc(=O)[nH]c(SCC(=O)Nc2ccc(Cl)cc2C)n1", "inhibition": "4.47% (inactive)"}, {"smiles": "CCn1c(SCC(=O)Nc2ccc(S(=O)(=O)Nc3onc(C)c3C)cc2)nnc1-c1ccccc1", "inhibition": "35.5% (active)"}, {"smiles": "Cc1nc2ccc(C(=O)N3CCN(C(=O)C(C)(C)C)CC3)cc2n1C1CCCC1", "inhibition": "0.89% (inactive)"}, {"smiles": "CC(C)CNc1cccc2c1S(=O)(=O)N(Cc1cn(Cc3ccc(Cl)cc3)nn1)Cc1ccccc1O2", "inhibition": "5.62% (inactive)"}, {"smiles": "Cc1ccccc1CN1CCCCC(NC(=O)c2cccc(C#N)c2)C1=O", "note": "(configuration not stated)", "inhibition": "3.06% (inactive)"}, {"smiles": "Cc1ccc(Nc2nc(-c3ccc(O)cc3O)cs2)nc1", "inhibition": "36.2% (active)"}, {"smiles": "O=C1Nc2ccccc2C1=NN=Cc1ccco1", "inhibition": "3.21% (inactive)"}, {"smiles": "CCOC(=O)CSc1nncc2ccc(OC)c(OC)c12", "inhibition": "-1.96% (inactive)"}, {"smiles": "CCOC(=O)c1oc2c(CN3CCN(C)CC3)c(O)ccc2c(=O)c1-c1ccc(Br)cc1", "inhibition": "-3.79% (inactive)"}, {"smiles": "c1csc(-c2nnc(SCc3nc4ccccc4[nH]3)o2)c1", "inhibition": "0.42% (inactive)"}, {"smiles": "CCC(=O)Nc1ccc2c(c1)C(=O)N(C)[C@H]1CC[C@H](CC(=O)NCCOC)O[C@@H]1CO2", "inhibition": "-0.44% (inactive)"}, {"smiles": "Cc1cccc(NS(=O)(=O)c2ccc(C)c(C(=O)NCC(c3ccccc3)N(C)C)c2)c1", "note": "(configuration not stated)", "inhibition": "-4.14% (inactive)"}, {"smiles": "CCc1ccc(-n2c(=S)sc3c(=O)n(-c4ccccc4OC)c(=S)[nH]c32)cc1", "inhibition": "9% (inactive)"}, {"smiles": "O=[N+]([O-])c1cc(Cl)cc(/C=N/NC(=S)Nc2cc(S(=O)(=O)N3CCOCC3)ccc2Cl)c1O", "inhibition": "37.7% (active)"}, {"smiles": "Cc1cc(C(=O)OCC(=O)Nc2nccs2)c2ccccc2n1", "inhibition": "6.91% (inactive)"}, {"smiles": "Cc1ccc(C2NC(C(=O)O)CS2)cc1", "note": "(configuration not stated)", "inhibition": "0.84% (inactive)"}, {"smiles": "Cc1cccc(NC(=O)c2cc3c(C)nn(-c4ccccc4)c3s2)c1", "inhibition": "11.1% (inactive)"}, {"smiles": "O=C1Nc2cc(C(=O)N3CCN(c4ccc(F)cc4)CC3)ccc2NC1CSCc1cccc(F)c1", "note": "(configuration not stated)", "inhibition": "14.7% (inactive)"}, {"smiles": "O=C(O)c1c(NC(=O)N2CCCC2)sc2c1CCCC2", "inhibition": "3.93% (inactive)"}, {"smiles": "O=c1[nH]c(-c2ccccc2)cn1C1CCN(Cc2ccc(-c3nc4ccc(F)cc4nc3-c3ccccc3)cc2)CC1", "inhibition": "14.3% (inactive)"}, {"smiles": "CCc1nnc(NS(=O)(=O)c2ccc(NC(=S)NC(=O)c3cccs3)cc2)s1", "inhibition": "59% (active)"}, {"smiles": "COCCNC(=O)c1ccc2nc(Cc3ccc(OC)c(OC)c3)oc2c1", "inhibition": "-4.89% (inactive)"}, {"smiles": "COc1ccc(-c2nn(-c3ccccc3)cc2/C=C\\C(=O)Nc2ccc(C(=O)O)cc2)cc1", "inhibition": "83.7% (active)"}]}]}
